In assay [1] the test system is Human papillomavirus type 1a protein E7 (residues 44-93). The experiment in a line: small molecules binding HPV E7 44-93 – biochemical, small-molecule microarray, residues 44-93, 635 nm fluorescence, primary screen (AID 1108).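 Also: E7 fragment applied at 1 µg/mL in TBST for 1 h at 4 C; score combines spot fluorescence with its signal to noise ratio.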 The note with it: fluorescence 635 nm, higher = more signal.
Assay [2] can be described thus: hepatitis C replication reporter changes, two-sided – Huh7 cells, luciferase reporter, HCV replication inhibitor project, primary screen (AID 1109).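 Also: huh7 hepatoma cells harbouring a luciferase neomycin HCV replicon reporter; luciferase luminescence as measure of HCV replicon replication; test concentration not given here.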 Conditions: Huh7 HCV replicon luciferase reporter, 48 h; higher = more signal. (Reporter assays use an easily measured gene product as a stand-in for the process of interest.)
Assay [3] deals with Left-right determination factor 2 (Homo sapiens) (UniProt O00292). Briefly: small molecules binding LEFTY2 protein – biochemical, small-molecule microarray, 635 nm fluorescence scan, primary screen (AID 1110). Conditions: higher = more signal.
Assay [4] deals with Calmodulin-1 (Homo sapiens) (UniProt P0DP23). Briefly: small molecules binding calmodulin-1 with EGTA – biochemical, small-molecule microarray, Cy5-labelled CALM1, profiling panel (AID 1111).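 Also: labelled calmodulin applied in Tris saline Tween buffer holding calcium plus EGTA and DTT.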 The note with it: Cy5-CALM1 binding fluorescence, higher = more signal.
The target is the same in assay [5]. Briefly: small molecules binding Ca-loaded calmodulin-1 – biochemical, small-molecule microarray, Cy5-labelled CALM1, plus calcium, artefact control for SMM control-protein annotation, profiling panel (AID 1112).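 Also: score merges spot fluorescence with signal to noise from triplicate slides.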 Conditions: Cy5-CALM1 binding fluorescence, higher = more signal.
Assay [6] in a line: probe aWnt5a binding to arrayed compounds – biochemical, biotinylated probe, 635/667 nm fluorescence, primary screen (AID 1113).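 Also: score merges 667 nm fluorescence intensity with signal-to-noise per printed feature.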 Conditions: small-molecule microarray, higher = more signal.
The nature of assay [7]: probe aShh binding to arrayed compounds – biochemical, biotinylated probe, 635/667 nm fluorescence, primary screen (AID 1114).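 Also: probe is biotin-labelled aShh protein from a stem cell growth factor screen; measures binding of labelled protein to compounds printed on the slide; score merges feature fluorescence at 667 nm with signal-to-noise.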 The note with it: small-molecule microarray, higher = more signal.
The nature of assay [8]: probe aNog binding to arrayed compounds – biochemical, biotinylated probe, 635/667 nm fluorescence, primary screen (AID 1115).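 Also: probe is biotinylated aNog protein used at 0.15 µg/mL for 1 h at 4 C; z-score combines 667 nm fluorescence of each spot with its signal to noise.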 The note with it: small-molecule microarray, higher = more signal.
Assay [9] addresses Torsin-1A-interacting protein 1 (Homo sapiens) (UniProt Q5JTV8). Briefly: compound microarray binding of lysate hLAP1 – cell lysate, small-molecule microarray, COS7 lysate, 635/667 nm fluorescence, primary screen (AID 1116). Conditions: 635 nm fluorescence, higher = more signal.
Assay [10] deals with Alpha-bungarotoxin (Bungarus multicinctus) (UniProt P60615). The experiment in a line: compounds binding labelled alpha-BTX control protein – biochemical, small-molecule microarray, Alexa647 label, 635/667 nm fluorescence, artefact control for SMM control protein annotation, profiling panel (AID 1117). The note with it: alpha-BTX-A647 binding fluorescence, higher = more signal.

A further assay has as its target Albumin (Bos taurus) (UniProt P02769). Briefly: compounds binding labelled BSA control protein – biochemical, small-molecule microarray, Alexa647 label, 635/667 nm fluorescence, artefact control for SMM control protein annotation, profiling panel (AID 1118).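 Also: score merges 667 nm emission intensity and signal-to-noise per printed compound spot.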 The note with it: BSA-A647 binding, fluorescence 635 nm, higher = more signal.
Assay [11] in a line: probe aXIP binding to arrayed compounds – biochemical, NeuroSMM set, 635/667 nm fluorescence, primary screen (AID 1119).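 Also: probe is the protein aXip251-270 applied at 1 µg/mL to compound-printed slides; binding of probe to printed compounds measured as 667 nm fluorescence plus signal to noise.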 Conditions: small-molecule microarray, higher = more signal, called active from +8 up or from −8 down.
Assay [12] is described as follows: probe aNOTCH3 binding on compound microarray – biochemical, small-molecule microarray, 635/667 nm fluorescence, primary screen (AID 1120).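 Also: probe is a biotin-tagged antibody raised against NOTCH3 rather than NOTCH3 protein; score merges spot fluorescence near 667 nm with spot signal to noise.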 The note with it: higher = more signal.
A short description of assay [13]: probe aNOTCH2 binding on compound microarray – biochemical, small-molecule microarray, 635/667 nm fluorescence, primary screen (AID 1121).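 Also: score merges feature fluorescence read at 667 nm with its signal to noise.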 Conditions: higher = more signal.
Assay [14] deals with Carbonic anhydrase 2 (Homo sapiens) (UniProt P00918). The experiment in a line: compounds binding carbonic anhydrase 2 – biochemical, small-molecule microarray, Alexa647-labelled CAII, profiling panel (AID 1122). The note with it: CAII-A647 binding fluorescence, higher = more signal.
A short description of assay [15]: COS7 lysate on small-molecule microarray, probe aHis, 635 nm (AID 1123).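 Also: z-score combines 667nm fluorescence intensity with signal-to-noise per printed compound spot.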 The note with it: COS7 cell lysate, fluorescence, higher = more signal.
Assay [16] is described as follows: probe aLAP1 signal on lysate-treated microarray – cell lysate, small-molecule microarray, COS7 lysate, primary screen (AID 1124).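 Also: lysate comes from COS7 cells expressing LAP1 and is applied at 0.3 µg/mL; score merges spot fluorescence near 667 nm with signal-to-noise over triplicate slides.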 Conditions: probe aLAP1, fluorescence, higher = more signal.
A further assay has as its system Sam68 (KHDRBS1). The experiment in a line: compounds binding KHDRBS1 protein – biochemical, small-molecule microarray, 635 nm fluorescence, primary screen (AID 1125).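 Also: score merges 667 nm channel intensity with signal to noise over triplicate slides.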 The note with it: higher = more signal.
Assay [17] deals with Chordin-like protein 2 (CHRDL2). The experiment in a line: compounds binding chordin-like 2 – biochemical, small-molecule microarray, 635 nm fluorescence, primary screen (AID 1126).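 Also: printed compound slides probed with Chrdl2 protein at 4 µg/mL for 1 h at 4 C; score merges 667 nm emission intensity with signal to noise over three replicate slides.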 Conditions: fluorescence 635 nm, higher = more signal.
In assay [18] the target is Concanavalin-A (Canavalia ensiformis) (UniProt P02866). Briefly: compounds binding concanavalin A lectin – biochemical, small-molecule microarray, Alexa647 label, 635 nm, artefact control for SMM control protein annotation, primary screen (AID 1127).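 Also: z combines 667 nm emission intensity with signal-to-noise across three replicate slides.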 Conditions: ConA-A647 binding fluorescence, higher = more signal.

Active and inactive are the calls of the source.

Albumin (Bos taurus), sequence (P02769 whole entry, looked up): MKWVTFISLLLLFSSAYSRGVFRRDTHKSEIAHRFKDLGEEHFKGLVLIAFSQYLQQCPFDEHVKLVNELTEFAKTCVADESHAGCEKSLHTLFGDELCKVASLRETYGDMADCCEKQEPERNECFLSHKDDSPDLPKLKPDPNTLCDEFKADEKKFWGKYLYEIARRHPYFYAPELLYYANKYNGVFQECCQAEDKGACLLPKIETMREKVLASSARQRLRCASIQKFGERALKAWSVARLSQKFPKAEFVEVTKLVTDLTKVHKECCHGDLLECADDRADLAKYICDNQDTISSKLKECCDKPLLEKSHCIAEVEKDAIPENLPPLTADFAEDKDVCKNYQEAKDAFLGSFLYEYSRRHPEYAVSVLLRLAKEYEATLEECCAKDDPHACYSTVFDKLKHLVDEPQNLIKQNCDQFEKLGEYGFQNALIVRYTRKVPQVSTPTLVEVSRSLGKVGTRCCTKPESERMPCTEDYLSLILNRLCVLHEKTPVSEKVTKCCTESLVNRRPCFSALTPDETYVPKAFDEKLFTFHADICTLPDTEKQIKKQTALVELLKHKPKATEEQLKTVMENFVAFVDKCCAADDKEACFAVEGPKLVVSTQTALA
Alpha-bungarotoxin (Bungarus multicinctus), sequence (P60615 whole entry, looked up): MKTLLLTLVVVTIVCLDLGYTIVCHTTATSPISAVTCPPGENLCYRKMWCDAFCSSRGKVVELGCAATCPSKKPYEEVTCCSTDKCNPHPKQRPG
Concanavalin-A (Canavalia ensiformis), sequence (P02866 whole entry, looked up): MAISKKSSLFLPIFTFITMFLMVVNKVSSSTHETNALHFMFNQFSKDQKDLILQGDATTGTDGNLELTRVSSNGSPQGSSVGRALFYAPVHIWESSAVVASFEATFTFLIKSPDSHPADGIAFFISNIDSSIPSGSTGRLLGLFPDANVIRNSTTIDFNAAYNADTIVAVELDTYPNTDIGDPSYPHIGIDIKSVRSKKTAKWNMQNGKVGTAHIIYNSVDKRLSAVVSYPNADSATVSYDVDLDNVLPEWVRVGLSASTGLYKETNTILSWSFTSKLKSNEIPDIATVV
Left-right determination factor 2 (Homo sapiens), sequence (O00292 whole entry, looked up): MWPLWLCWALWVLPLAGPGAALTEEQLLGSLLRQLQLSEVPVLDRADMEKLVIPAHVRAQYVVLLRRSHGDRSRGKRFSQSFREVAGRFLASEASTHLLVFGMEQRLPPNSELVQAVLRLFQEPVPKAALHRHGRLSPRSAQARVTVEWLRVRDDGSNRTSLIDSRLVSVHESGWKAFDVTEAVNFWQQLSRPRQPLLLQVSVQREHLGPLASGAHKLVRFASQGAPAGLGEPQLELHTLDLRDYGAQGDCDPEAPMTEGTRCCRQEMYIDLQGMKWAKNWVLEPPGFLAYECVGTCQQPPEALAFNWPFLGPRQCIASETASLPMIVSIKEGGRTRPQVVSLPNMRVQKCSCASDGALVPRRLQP
Torsin-1A-interacting protein 1 (Homo sapiens), sequence (Q5JTV8 whole entry, looked up): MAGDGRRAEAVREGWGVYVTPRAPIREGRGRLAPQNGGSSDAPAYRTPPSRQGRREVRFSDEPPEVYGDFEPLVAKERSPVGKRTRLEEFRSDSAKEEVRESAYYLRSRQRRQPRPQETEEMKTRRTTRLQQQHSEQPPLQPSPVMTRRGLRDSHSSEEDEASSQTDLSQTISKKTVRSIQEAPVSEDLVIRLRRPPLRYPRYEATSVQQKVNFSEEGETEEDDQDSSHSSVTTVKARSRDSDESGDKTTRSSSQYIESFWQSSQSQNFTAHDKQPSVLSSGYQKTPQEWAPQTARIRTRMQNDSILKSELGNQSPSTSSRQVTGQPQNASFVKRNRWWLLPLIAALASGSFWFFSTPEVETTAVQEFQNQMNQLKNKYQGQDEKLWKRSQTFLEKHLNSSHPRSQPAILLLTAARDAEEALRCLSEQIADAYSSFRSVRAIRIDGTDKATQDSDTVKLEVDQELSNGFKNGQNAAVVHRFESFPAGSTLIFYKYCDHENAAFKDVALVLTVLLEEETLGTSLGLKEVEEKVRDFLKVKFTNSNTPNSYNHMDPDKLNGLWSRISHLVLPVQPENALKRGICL

`COc1ccc([Si](C)(C)[C@H]2[C@H](CCn3cc([C@H](O)c4ccccc4)nn3)O[C@@]3(C(=O)N(Cc4ccc(N5CCOC5=O)cc4)c4ccccc43)[C@@H]2C)cc1`: the composite z-score in [1] is -0.873; in [3], -0.849; in assay [4], 0.287; in assay [5], 0.481; in assay [6] it was -0.176; in [7] it was -0.138. The composite z-score in [8] is -0.1; in assay [9], -0.833; in assay [10], -0.374; with Albumin (Bos taurus), -0.397; in assay [12] it was -0.172; in [13], -0.186. Also, the composite z-score was -0.586 in assay [14]; -0.55 in assay [15]; -1.14 in assay [16]; -0.426 in the assay with Sam68 (KHDRBS1); -0.586 in assay [17]; -0.321 in assay [18]. The same molecule gave a z-score in [2] of -2.21. Besides, the composite Z-score in assay [11] is 0.486 (inactive).
`NCCCCCNC(=O)[C@@H]1C[C@@H]2C(=O)N[C@@H](CCCCN)C(=O)N2[C@@H]1c1cccc(OCCO)c1`: the composite z-score in assay [1] was 0.309; in assay [3], 0.599; in assay [4] it was -0.804; in [5] it was -0.262; in assay [6] it was 0.0921; in [7] it was 0.241. Also, the composite z-score in [8] was 0.628; in [9], 1.97; in assay [10], -0.066; with Albumin (Bos taurus), 0.104; in assay [12], -0.0168; in assay [13], -0.0637. The composite z-score in assay [14] is -0.153; in [15], 0.043; in [16], 1.55; with Sam68 (KHDRBS1) it was 0.668; in assay [17], 1.18; in assay [18], -0.0079. This molecule gave a z-score in assay [2] of 0.731. The composite Z-score in [11] is 0.416 (inactive).
For the molecule `CC(C)C(O)C1C=CC2C(=O)N(C)C(=O)C2N1N(c1ccccc1)c1ccccc1` (stereo not given), the composite z-score in assay [1] was -0.192; in [3] it was 0.0172; in assay [4], 0.107; in [5], 0.368; in [6] it was -0.0165; in assay [7], 0.14. Further, the composite z-score in assay [8] is 0.603; in assay [9] it was 0.251; in assay [10] it was 0.218; with Albumin (Bos taurus), 0.736; in assay [12], -0.047; in assay [13], -0.0482. The composite z-score in assay [14] is 0.697; in assay [15], 0.986; in [16], -0.37; in the assay on Sam68 (KHDRBS1), -0.797; in assay [17], -1.17; in assay [18] it was -0.847. The molecule further had a z-score in [2] of 0.865. Moreover, in assay [11], the composite Z-score was 0.491 (inactive).
Turning to `Cc1ccc(S[C@]2(C(=O)NC(C)C)CC(=O)N(Cc3ccccc3C(F)(F)F)[C@@H]2c2ccc(CO)cc2I)cc1`, the composite z-score in [1] is 0.187; in [3] it was -0.796; in [4], -0.301; in [5] it was 0.0016; in assay [6] it was -0.13; in assay [7] it was -0.0769. For the same molecule, the composite z-score is -0.0965 in assay [8]; -0.0123 in assay [9]; 1.65 in [10]; 0.671 with Albumin (Bos taurus); -0.236 in assay [12]; -0.128 in assay [13]. Besides, the composite z-score was 0.344 in assay [14]; 0.352 in assay [15]; -0.0811 in [16]; 0.0747 with Sam68 (KHDRBS1); -1.35 in assay [17]; -0.03 in [18]. The molecule further came in with a z-score in assay [2] of -2.54. Further, the composite Z-score in assay [11] is 0.0903 (inactive).
In the case of `COc1c(C)cc(-c2cc3c(c(-c4ccccc4)n2)[Si](C(C)C)(C(C)C)OC3)cc1C`, the composite z-score in assay [1] was -0.689; in assay [3], -0.0473; in [4], -0.319; in assay [5], -0.119; in [6] it was -0.184; in assay [7], -0.153. Besides, the composite z-score in [8] was -0.122; in assay [9] it was -0.16; in [10], 0.857; with Albumin (Bos taurus) it was 0.247; in assay [12] it was -0.116; in assay [13], -0.21. Besides, the composite z-score in assay [14] is -0.185; in assay [15], -0.591; in assay [16] it was -0.154; in the assay with Sam68 (KHDRBS1) it was -0.5; in assay [17], 0.652; in [18], 0.134. In assay [2], this molecule registered a z-score of -0.268. Further, in [11], the composite Z-score was 0.478 (inactive).
